Rows were chosen to be rich in hits. Some 3.3% of all compounds tested hit in one or more screens of this group.
AmpC inh no detg – AmpC beta-lactamase inhibition without detergent | P00811 | AmpC nitrocefin hydrolysis, absorbance 480 nm, 0.0001% Triton | Potency, µM (highest dose often 57.1 µM), for the others: at the top dose activity change, negative = inhibition, hits mostly inhibitors | hit rate 0.52% among 330,000;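 note: plate controls were no compound for no effect and no enzyme for full effect; nearly all actives have a fitted effect of over 20% in size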
Target sequence (P00811 whole entry, looked up): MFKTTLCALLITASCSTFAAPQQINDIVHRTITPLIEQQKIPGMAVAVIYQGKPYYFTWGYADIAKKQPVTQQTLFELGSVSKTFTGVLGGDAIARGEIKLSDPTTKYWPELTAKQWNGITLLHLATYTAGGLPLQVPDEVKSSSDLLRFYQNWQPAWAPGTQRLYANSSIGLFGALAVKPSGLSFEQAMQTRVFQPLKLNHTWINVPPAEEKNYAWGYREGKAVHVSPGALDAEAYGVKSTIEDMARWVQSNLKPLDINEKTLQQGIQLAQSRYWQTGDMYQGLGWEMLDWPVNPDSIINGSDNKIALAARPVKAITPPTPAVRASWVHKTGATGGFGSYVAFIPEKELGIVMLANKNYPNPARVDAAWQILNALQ
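AmpC (5.3 nM in the dispensed reagent) in 20 mM phosphate pH 7.0 with 0.01% (detergent screen) or 0.0001% Triton X-100 was preincubated with compounds for 15 min at room temperature. Nitrocefin was then added from an 800 uM solution, and hydrolysis was followed at 480 nm.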
Sm TGR block – blocks Schistosoma mansoni thioredoxin glutathione reductase; Q962Y6; purified TGR, DTNB reduction, TNB absorbance 405 nm; Potency, µM (top dose mostly 114 µM), for the others: at the top dose activity change, negative = inhibition, hits mostly inhibitors; hit rate 3% among 360,000; note: nearly all actives have a fitted effect of over 60% in size
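TGR 20 nM + NADPH 100 uM (dispensed conc.), cpd preinc 15 min RT; start with NADPH (500 uM addition) then DTNB (15 mM addition). Kinetic TNB absorbance, 405 nm filter. Four-parameter Hill fit across titration.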
AmpC detergent – AmpC beta-lactamase inhibition with detergent present; P00811; AmpC hydrolysis of nitrocefin, absorbance 480 nm, 0.01% Triton; Potency, µM (titrated, usually from 114 µM), without a hit: at the highest dose activity change, negative = inhibition, most hits filed as inhibitors; hit rate 0.041% among 370,000;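 note: 0% = no-compound wells and -100% = no-enzyme wells; nearly all actives have a fitted effect of over 25% in size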
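AmpC (5.3 nM in the dispensed reagent) in 20 mM phosphate pH 7.0 with 0.01% (detergent screen) or 0.0001% Triton X-100 was preincubated with compounds for 15 min at room temperature. Nitrocefin was then added from an 800 uM solution, and hydrolysis was followed at 480 nm.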
Active calls of the source: *; ? = inconclusive; · = no result given; ! = a repeat was not active; [ ] = another dose, or the depositor's remark. Calls come from the whole dose curve; as a rule, active = well fitted curve in the direction sought with a large enough effect; inconclusive = small, poorly fitted or top-dose-only effect, or another doubt; inactive = no such curve, though single readings can be large; an effect the other way counts as inactive or inconclusive. Unless noted, % is set by controls: 0 for no effect and ±100 for the full control effect; potency is the fitted concentration of half-maximal effect.

SMILES	AmpC inh no detg	Sm TGR block	AmpC detergent
Cc1cccc(NC2=CC(c3cccc(Br)c3)N(c3cccc(C)c3)C2=O)c1 (configuration not stated)	·	?	22%
O=C(CCC(=O)c1cccs1)NNC(=O)c1ccccc1O	-34%	11µM*	1%
CCOC(=O)CC1C(=O)NCCN1C(=O)c1cc2c(=O)n3cccc(C)c3nc2s1 (configuration not stated)	-2%	35µM*	-6%
C=C1C(=O)O[C@H]2C[C@@H](C)[C@@H]3C=CC(=O)[C@@]3(C)C[C@H]12	32%	35µM*	-1%
CCOc1ccc(-c2cnc(NCc3ccc(OC)cc3OC)n2C)cc1	·	-2%	1%
Cc1ccc(Cl)cc1-n1c(=O)c2sc3ccccc3c2n(CC(=O)NC2CCCCC2)c1=O	·	0%	3%
Cc1oc(-c2ccccc2Cl)nc1CS(=O)CC(=O)NCCc1ccccc1 (configuration not stated)	71%	0%	2%
COc1cc(C(=O)O)c([N+](=O)[O-])c(OC)c1OC	-12%	2%	6%
CCC1=NN2C(=N)/C(=C\c3cccn3-c3c(C)cccc3C)C(=O)N=C2S1	-37%	10%	?
O=C(NC(Cc1ccccc1)C(=O)NC(Cc1ccccc1)C(=O)O)c1ccccc1 (configuration not stated)	-28%	28µM*	-1%
O=C(O)c1cccc(Nc2ccc3nonc3c2[N+](=O)[O-])c1	4%	?	3%
CCCCC1C(=O)CC[C@H]2[C@@H]1CC(=O)[C@@H]2C/C=C\CCCC(=O)O (some centres not stated)	-30%	-14%	-12%
COC(=O)c1ccc(OCC2c3cc(OC)c(OC)cc3CCN2C(=O)Cc2ccc(OC)cc2)cc1 (configuration not stated)	·	4%	9%
O=C(O)CCc1ccc(-c2ccc(F)cc2)n1NC(=O)c1ccco1	-11%	40µM*	-15%
COc1ccccc1CNC(=O)c1ccc(N2Cc3cccc(OC)c3Oc3ncccc32)s1	·	5%	-5%
CCCS(=O)(=O)c1cn2cccc(N)c2c1S(=O)(=O)CCC	-31%	22µM*	2%
CCOc1ccccc1CNC(=O)c1ccc(Cn2c(SCc3ccccc3)nc3cccnc32)cc1	·	3%	18%
CCC(=O)N1CCc2cc(S(=O)(=O)NC(CC(C)C)C(=O)Nc3ccc(CC)cc3)ccc21 (configuration not stated)	·	3%	2%
COc1ccc(C(=O)CCNc2ccc3c(c2)OCCO3)cc1	-5%	14µM*	-15%
Cc1cnc(CNC(=O)CC2C(=O)NCCN2Cc2ccccc2C(F)(F)F)cn1 (configuration not stated)	47%	11µM*	2%
Cc1ccc(CNc2nnc(C)c3nnn(Cc4ccc(F)cc4)c23)cc1	·	0%	2%
Cc1cc(C(=O)NCc2cccs2)c(C)o1	-18%	22µM*	-1%
COc1ccc(-c2nc(C)c(CCNS(=O)(=O)c3cc(C)c(C)cc3C)s2)cc1	·	0%	-6%
CCN1CCc2c(sc(-n3cccc3)c2C(C)NC(=O)Nc2cc(Cl)c(OC)cc2OC)C1 (configuration not stated)	·	-6%	15%
Cc1nn(C(=O)c2ccc(Cl)cc2)c(C)c1Sc1ccc(Cl)cc1	·	-4%	12%
SMILES	AmpC inh no detg	Sm TGR block	AmpC detergent
Cc1ccc(-c2cc(C(F)(F)F)n3nc(C(=O)Nc4ccc(Cl)c(C(F)(F)F)c4)cc3n2)cc1	·	-1%	-2%
Cc1nn(Cc2ccccc2)c(C)c1N	-17%	0%	1%
CCOC(=O)N1CCC(N2CCN(Cc3ccc(C)o3)C(CCO)C2)CC1 (configuration not stated)	-8%	-7%	5%
CC1(C)CC(=O)C2=C(C1)O[C@@]1(CCCCN3C(=O)c4ccccc4C3=O)Cc3ccccc3C2O1	-1%[11.4 µM]	-28%[22.9 µM]	-15%[22.9 µM]
O=C(C1=C[C@H](c2ccc(Br)cc2)C[C@H](OCCCCO)O1)N1CCN(Cc2ccc3c(c2)OCO3)CC1	191%	-10%	-5%
O=C(O)c1cccnc1SC1CC(=O)N(c2cccc(C(F)(F)F)c2)C1=O (configuration not stated)	-1%	?	?
CC1=C(C#N)C(=O)NC(=O)/C1=C/c1ccc(-c2ccc(S(N)(=O)=O)cc2)o1	-51%	8.9µM*	-6%
O=C(Cn1cc(C(=O)C(F)(F)F)c2ccccc21)N1CCCCCC1	·	-6%	-5%
COC(C[C@@H](O)CC(=O)[C@@H](C)OCc1ccccc1)OC	0%	1%	-1%
CNC(=O)c1ccc(S(=O)(=O)c2ccc(Cl)cc2)c(NC(C)=O)c1	-11%	-18%	1%
O=C(CCS(=O)(=O)c1ccccc1)N(Cc1cccnc1)c1nc2ccc(F)cc2s1	·	0.89µM*	-13%
O=C(Cc1ccccc1Cl)Nc1ccc(S(=O)(=O)Nc2nccs2)cc1	-40%	-2%	6%
Cc1ccc(-c2onc3ccc(C=O)cc23)cc1	-15%	45µM*	-5%
Cc1csc2nc(-c3cccc(NC(=O)c4cccc(F)c4)c3)cn12	·	0%	5%
Cc1nonc1CN(C)C(=O)c1cc(COc2ccc(F)cc2Cl)on1	41%	0%	2%
Cc1ccc(N/C=C/c2onc(C)c2[N+](=O)[O-])cc1	-6%	4%	-8%
CCOC(=O)c1c(C)oc2c1cc(NS(=O)(=O)c1ccc(C(=O)O)cc1)c1ccccc12	-43%	28µM*	-15%
Cc1cc(C)n(CC2CC(=O)N(c3ccc(F)c(Cl)c3)C2=O)n1 (configuration not stated)	35%	-1%	-3%
COc1ccc(N(Cc2cccs2)C(=O)COc2cccc(C)c2C)cc1	·	-1%	5%
O=C(NCCc1csc(-c2ccccc2)n1)c1ccc(Br)o1	-1%	6%	?
CCOC(=O)c1c(C)oc2nc(C)nc(N(C)Cc3ccccc3)c12	·	-2%	3%
COc1cc(C(=O)NCCc2sc(-c3cccc(F)c3)nc2C)cc(OC)c1OC	·	1%	10%
COc1ccccc1NC(=O)C1CCN(S(C)(=O)=O)CC1	-24%	-10%	-10%
COC(=O)C1(C(=O)OC)NOC2C(=O)N(c3ccc(Cl)cc3Cl)C(=O)C21 (configuration not stated)	4.5µM*	5%	5%
COc1ccc(OC)c(NC(=O)Cn2c(=O)c3cccn3c3ccccc32)c1	·	1%	-2%
COc1cccc(CNC(=O)c2ccc(-n3c(C)cc4c3CCCC4)cc2)c1	·	?	20%
CC(C)CN1CCC(=O)N([C@H](CSc2ccccc2)Cc2ccccc2)CC1	32%	?	-3%
COc1ccc(N2CCN(C(c3ccccc3OC)c3nnnn3Cc3ccco3)CC2)cc1 (configuration not stated)	14%	-8%	8%
CCOC(=O)C1CCN(Cc2c(O)ccc3ccccc23)CC1	-41%	3.5µM*	?
